# NPC1 promoter act: qHTS Assay for NPC1 Promoter Activators. Huh7 NPC1 promoter luciferase reporter, 24 h. Potency, µM (series often up to 9.22 µM), hits mostly activators. actives 2.4% (n = 320,000). AID 485313, 2010; note: nearly all actives have a fitted effect of over 60% in size
#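 Huh7 reporter cells (NPC1 promoter driving luciferase) are dosed with compound for 24 h at 37 °C, 5% CO2; luciferase detection reagent is then added and luminescence measured after 10 min at ambient temperature.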
# SMN2 splice up: qHTS Assay for Enhancers of SMN2 Splice Variant Expression. HEK293 SMN2-luciferase splicing reporter, luminescence, 30-36 h. Potency, µM (series often up to 46.1 µM), most hits filed as activators. actives 2.8% (n = 210,000). AID 1458, 2008; note: nearly all actives have a fitted effect of over 55% in size
#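 HEK293 cells carry an SMN2 […]–luciferase reporter in which exon 7 inclusion puts luciferase in frame. Cells were plated 10-12 h before compound addition, then incubated 30-36 h at 37C. ONE-Glo luminescence was read; sodium butyrate at 4.5 mM final served as control.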
# FLuc modulator: qHTS profiling assay for firefly luciferase inhibitor/activator using purifed enzyme and Km concentrations of substrates (counterscreen for miR-21 project). purified FLuc, Km substrates, luminescence inhibition. Potency, µM (highest dose often 57.5 µM), usual class: inhibitors. actives 6.9% (n = 360,000); note: nearly all actives have a fitted effect of over 55% in size
# Target sequence (P08659 whole entry, looked up): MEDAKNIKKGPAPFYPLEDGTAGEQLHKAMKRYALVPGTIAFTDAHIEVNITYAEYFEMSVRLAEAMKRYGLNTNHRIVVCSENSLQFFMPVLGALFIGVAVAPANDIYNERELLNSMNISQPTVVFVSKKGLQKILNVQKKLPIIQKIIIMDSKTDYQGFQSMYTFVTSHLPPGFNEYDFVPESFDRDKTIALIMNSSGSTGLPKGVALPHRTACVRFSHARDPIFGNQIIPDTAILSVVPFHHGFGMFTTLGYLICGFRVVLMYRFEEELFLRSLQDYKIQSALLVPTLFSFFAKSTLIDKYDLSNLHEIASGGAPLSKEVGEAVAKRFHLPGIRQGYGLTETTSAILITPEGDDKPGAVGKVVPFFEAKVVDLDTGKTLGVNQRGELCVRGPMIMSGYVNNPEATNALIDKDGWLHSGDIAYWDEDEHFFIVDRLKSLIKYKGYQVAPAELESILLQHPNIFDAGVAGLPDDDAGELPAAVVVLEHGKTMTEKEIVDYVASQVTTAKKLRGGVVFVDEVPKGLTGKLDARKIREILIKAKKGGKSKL
#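 Purified P. pyralis luciferase, 10 nM final, with Km-level 10 uM D-luciferin and 10 uM ATP in 50 mM Tris acetate pH 7.5, 10 mM Mg acetate, 0.01% Tween-20, 0.05% BSA; 6-point qHTS titration about 60 µM downward; luminescence read.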
# ELG1 genotoxic: qHTS screen for small molecules that induce genotoxicity in human embryonic kidney (HEK293T) cells expressing luciferase-tagged ELG1; Potency, µM (titrated, usually from 46 µM), usual class: activators; AID 504466, 2011; HEK293T ELG1-luciferase reporter, luminescence, 16 h; actives 1.3% (n = 330,000); note: nearly all actives have a fitted effect of over 60% in size
#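 Reporter readout depends on ELG1 protein level, which increases with genetic stress. After 16 hr compound exposure at 37 °C, luciferase activity was quantified using ONE-Glo.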
# Rab9 promoter act: qHTS Assay for Rab9 Promoter Activators; Huh7 Rab9 promoter-luciferase reporter, luminescence, 24 h; Potency, µM (doses to about 9.22 µM), hits mostly activators; actives 2.8% (n = 320,000); AID 485297, 2010; note: nearly all actives have a fitted effect of over 60% in size
#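 Huh7 reporter line, Rab9 promoter upstream of luciferase. Compound exposure 24 h at 37 °C in reduced-serum medium with 10% FBS. Read-out: luminescence.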
# Hits are given with their value; 0 = inactive; ? = inconclusive; - = no result given; [ ] = remark or other dose. A selection: hits, their analogues and other compounds. The true share with any hit is near 7.5%. Calls come from the whole dose curve; as a rule, active = well fitted curve in the direction sought with a large enough effect; inconclusive = small, poorly fitted or top-dose-only effect, or another doubt; inactive = no such curve, though single readings can be large; an effect the other way counts as inactive or inconclusive.
SMILES,NPC1 promoter act,SMN2 splice up,FLuc modulator,ELG1 genotoxic,Rab9 promoter act
Cc1nnc(NC(=O)c2sc3ccccc3c2Cl)s1,1.26µM,12.6µM,0.379µM,?,1µM
O=C(/C=C/c1cccs1)N1CCN(Cc2ccc3c(c2)OCO3)CC1,0,0,0,0,0
Cc1cccc(NC(=S)NNC(=O)c2ccco2)c1,0,0,?,0,0
COc1cccc(NC(=O)CN2C(=O)COc3ccc(S(=O)(=O)N4CCC(C)CC4)cc32)c1,0,-,0,0,0
CN(C)c1nc(N)c(C(=O)Nc2cccnc2)nc1Cl,-,11.2µM,-,-,-
CCOC(=O)c1nnc(-c2ccc(C)cc2)nc1Sc1ccc(Cl)cc1,0,0,0,0,0
COc1ccccc1/C=C/C(=O)/C=C/c1ccccc1O,0,-,3.38µM,0,0
O=C(NCCc1ccccc1)c1ccc(Br)o1,?,0,?,?,4µM
Cc1cc(-c2nc3ccccc3[nH]2)ccc1N,0.891µM,6.31µM,4.26µM,?,0.562µM
C#CCOCCOCCOCCNc1nc(N2CCN(C(=O)[C@H](CCCCN)n3cc(CC(C)O)nn3)CC2)nc(N2CCN(C(=O)[C@H](CCCCN)n3cc(CC(C)O)nn3)CC2)n1 (stereo partly specified),0,-,0,0,0
O=C(N/N=C\c1cccc([N+](=O)[O-])c1O)C1COc2ccccc2O1 (stereo unspecified),0,0,19µM,0,0
Cc1ccnc(N/C=C/C(=O)c2ccc(Br)cc2)c1,1.58µM,-,0.953µM,?,1.12µM
COc1ccc(N/C=C/C(=O)c2cc(OC)c(OC)c(OC)c2)cc1,0,-,6µM,?,0
Cc1cccc(NC(=O)CN2CCN(C(=O)c3ccc(-c4nc5ccccc5s4)o3)CC2)c1C,0,-,24µM,0,0
Cc1ccc2c(c1)C1CN(C)CCC1N2S(=O)(=O)c1ccccc1F (stereo unspecified),0,-,0,0,0
O=C(COC(=O)c1ccccc1NC(=O)c1ccco1)NC1CC1,0,0,0,0,0
COc1ccc2c(c1)OCC(Cc1ccc(OC)c(O)c1)C2=O (stereo unspecified),-,0,-,-,-
O=[N+]([O-])c1ccc(N=Cc2sc3ccccc3c2O)cc1,0,25µM,?,8.2µM,?
COc1cccc(/C=N/NC(=S)Nc2cccc(S(=O)(=O)N(C)C)c2)c1,0,-,?,0,0
O=S(=O)(/N=C(/c1ccccc1)N1CCCCC1)c1ccccc1,0,0[1.84 µM],0,0,0
CC(C)NC(=O)C1(S(=O)(=O)c2ccccc2)CC=CC1,0,-,0,0,0
O=C(Nc1ccccc1)Nc1ccc(F)cc1F,?,?,12µM,?,4.5µM
CCOc1cccc(C(=O)NC(=S)Nc2ccc(N3CCCC3)cc2)c1,0,0,0,0,0
Cn1/c(=N\NC(=O)c2ccccc2Cl)sc2ccccc21,?,?,17µM,0,?
CCOc1ccc(NC(=O)Nc2ccc(NC(C)=O)cc2)cc1,0,0,0,0,0
SMILES,NPC1 promoter act,SMN2 splice up,FLuc modulator,ELG1 genotoxic,Rab9 promoter act
C(=N\Nc1nc2ccccc2[nH]1)/c1ccc2c(c1)OCO2,1.6µM,13µM,7.6µM,?,2µM
CCCOc1ccc(NC(=O)CC2C(=O)N(c3ccc(C)cc3)C(=O)N2C2CCCC2)cc1 (stereo unspecified),-,0,0,-,-
Cc1ccc(CCNC(=O)c2ccc3c(c2)N(Cc2cccc(Cl)c2)C(=O)c2ccccc2S3(=O)=O)cc1,-,-,0,-,-
c1ccc(-n2ncc3c(NCCN4CCCCC4)ncnc32)cc1,?,0,19µM,?,?
CCc1cc(C(=O)N2CCN(c3ccccc3)CC2)no1,-,0,0,-,-
CCC1CCCCN1C(=O)COc1ccc2c(c1)OCO2 (stereo unspecified),0,-,0,0,0
O=C(COc1ccccc1Cl)Nc1cc(-c2ccccc2F)nn1-c1ccccc1,-,-,0,-,-
COCCn1c(C)cc(C(=O)COC(=O)c2n[nH]c3ccccc23)c1C,0.4µM,0,0.43µM,0.23µM,0.22µM
CC1CCN(c2cc3c(cc2F)c(=O)c(S(=O)(=O)c2ccc(Cl)cc2)cn3C)CC1,-,-,0,-,-
Cc1ccc(/C=C(\C#N)C(=O)Nc2cccc(C)n2)cc1,0,-,2.4µM,0,0
CC[n+]1c(/C=C2\Sc3ccccc3N2C)ccc2cccc(C)c21,0,0,0,0,0
O=[N+]([O-])c1ccc(-c2cnc[nH]2)cc1,0,-,?,0,0
COc1ccc(C(=O)Nc2ccc(NC(=O)c3ccco3)c(Cl)c2)cc1OC,0,0,0,0,0
CCc1c(C)sc(NC(=O)c2cc(C)no2)c1C#N,0,0,13µM,0,0
Cc1ccc2ccccc2c1[N+](=O)[O-],-,0,-,-,-
CC(C)NC(=O)Nc1cccc2c1O[C@H](CN(C)C(=O)Nc1ccccc1)[C@@H](C)CN([C@H](C)CO)C2=O,-,-,-,0,-
COc1cc2[nH]c(=O)n3nc(-c4ccccc4)nc3c2cc1OC,0,0,0,0,0
CCC(=O)Nc1ccc(F)c(Cl)c1,0,0,0,0,0
Nc1ccc(C(=O)Nc2ccccc2C(=O)O)cc1,0,0,6µM,?,0
CCOC(=O)c1c(C)oc2nc(C)nc(NCc3ccc(F)cc3)c12,-,-,0,-,-
Cc1csc(NC(=O)C2CCCC2)n1,0,0,0,?,0
Cc1ccc2oc(Nc3nc(C)c(C)c(C)n3)nc2c1,1.6µM,-,11µM,?,2.5µM
O=C(Nc1ccccc1Cl)c1ccc2c(=O)n3c(nc2c1)CCC3,3.55µM,-,10.7µM,?,1.12µM
COc1ccccc1-n1cnc2sc(-c3ccccc3)cc2c1=O,?,0,11µM,0,2.8µM
Clc1cnc(N/N=C/c2ccco2)c(Cl)c1,1.41µM,5.62µM,10.7µM,?,0.794µM
SMILES,NPC1 promoter act,SMN2 splice up,FLuc modulator,ELG1 genotoxic,Rab9 promoter act
CC(=O)Oc1cccc(C(=O)Nc2cccc(C(=O)Nc3ccccc3C(=O)O)c2)c1,0,-,?,0,0
COc1ccccc1C(=O)NN1C(=O)/C(=C/c2cccn2C)SC1=S,0,-,?,0,0
CC(C)c1ccc(-c2nnc(N)s2)cc1,3.2µM,14µM,1.9µM,18µM,2.2µM
Cc1ccc2scc(N3CCCC(C)C3)c(=O)c2c1 (stereo unspecified),-,-,0.76µM,-,-
COc1ccc(-c2nc(C#N)c(NC(C)C)o2)cc1,?,0,13µM,0,?
COc1cccc(CNC(=O)Cn2c(=O)cc(C(F)(F)F)c3c(C)nn(C)c32)c1OC,-,-,0,-,-
CC(=O)NS(=O)(=O)c1ccc(NC(=O)CSc2ccccc2)cc1,0,-,0,0,0
O=C(CSc1nc2ccccc2[nH]1)N1CCCCC1,?,10µM,21µM,8.2µM,3.5µM
O=C1ON=C(c2cccc([N+](=O)[O-])c2)/C1=C/c1ccc(O)cc1,0,0,16.9µM,?,0
CCOc1ccc(NC(=O)CSc2nccn2C2CCCC2)cc1,-,-,0,-,-
O=C(Nc1cccc(NC(=O)c2ccco2)c1)c1ccc2c(c1)OCCO2,0,0,9.53µM,0,0
COc1ccc2[nH]c(C(=O)N3CCN(Cc4ccccc4)CC3)cc2c1OC,0,-,15µM,0,0
